Assay results taken from ChEMBL document CHEMBL3988442, “University of Dundee, Small-Polar-MMV Screening Library” (2021).
Screen size: about 69,000 compounds; about 950 (1.4%) showed an effect of 50% or more. For the sample, strong results were picked, then their nearest neighbours and some compounds at random.

Test system: Mycobacterium tuberculosis
Test: Cornell M. t heat shock assay; also: in the data most compounds retested in dose-response had high values
Type: functional, organism-based
Design: dose or concentration left out as unconfirmed

SMILES	Percent Effect [%]
Cc1cc(C)n(CC2CCCN2CCCS(C)(=O)=O)n1 (stereo not drawn)	7.273
O=C(O)C(F)(F)F.O=C(c1cscn1)N1CCC2(CN(Cc3ccoc3)C2)C1	-1.882
FC1(F)CCN(Cc2ccncc2)CC12CCN(Cc1ccccn1)C2.O=C(O)C(F)(F)F.O=C(O)C(F)(F)F.O=C(O)C(F)(F)F (stereo not drawn)	-15.56
O=C(NCc1ccccn1)[C@]12COC[C@H]1CN(Cc1cccnc1)C2.O=C(O)C(F)(F)F.O=C(O)C(F)(F)F.O=C(O)C(F)(F)F	-8.191
O=C(O)C(F)(F)F.O=C(c1ccc(F)cc1)N1C[C@H]2CCC[C@@]2(COCc2ccccn2)C1	7.203
Cc1ccc(C(CCNCCN(C)C)C2CCOC(C)(C)C2)cc1.O=C(O)C(=O)O (stereo not drawn)	1.762
COC(=O)C1CCN(C(=O)c2nnc3ccc(C)cc3n2)CC1	15.86
Cc1cnn(CCNCc2csc(-c3ccsc3)n2)c1	107.8
Cc1ccc(-c2nc(CNS(=O)(=O)N(C)C)[nH]c2-c2ccccn2)cc1	101.5
Oc1nc(N2CCCC2)nc2c1CCN(Cc1ccsc1)CC2	-11.88
Cc1nc2[nH]cnc(NCCCN3CCOCC3)c-2n1	-13.88
COCC(=O)N1CCN(Cc2cccnc2)c2ncccc2C1.O=C(O)C(F)(F)F.O=C(O)C(F)(F)F	-17.68
CO[C@@H]1CCN(S(=O)(=O)c2cccnc2)[C@@H]2CN(CC3CC3)C[C@@H]21.O=C(O)C(F)(F)F.O=C(O)C(F)(F)F	-1.199
Cc1noc(C)c1CNc1c(N2CCCC2)cccc1N1CCCC1	65.01
CO[C@@H]1CC[C@H]2[C@H]1OCCN2Cc1ccc(F)cc1.O=C(O)C(F)(F)F	-14.29
Cc1cccc(C2CCCCCN2Cc2cn(C)nc2C)c1 (stereo not drawn)	5.626
CCCc1nc(NCCCO)c2c(n1)c(C)nn2CC	24.94
COc1cc(C)cc(C(C(=O)O)N(C)Cc2ccon2)c1OC (stereo not drawn)	14.77
O=C(O)C(F)(F)F.O=C([C@@H]1CCO[C@@H]2CCN(CCc3ccccc3)C[C@@H]21)N1CCCC1	-24.53
COc1cccc(CN2CCCC2c2c(C)nn(C)c2C)c1 (stereo not drawn)	27.85
Cn1cnc(S(=O)(=O)N2CCOCC2)c1Cl	-1.938
CCC(C)Oc1ccc(CNCCc2c[nH]cn2)cc1Cl (stereo not drawn)	101.9
O=C(N[C@@H]1CN(Cc2ccoc2)[C@@H]2CCCO[C@@H]21)C1CC1.O=C(O)C(F)(F)F	-3.228
Oc1cc(C2CCCCN2Cc2cccs2)nc(-c2ccncc2)n1 (stereo not drawn)	-5.43

SMILES	Percent Effect [%]
Cc1ccc(N2Cc3cnn(C)c3C(COCC3CC3)C2)nn1.O=C(O)C(F)(F)F.O=C(O)C(F)(F)F (stereo not drawn)	49.24
CCc1nnc2n1CCN(Cc1ncc(-c3ccccc3)o1)C2	76.57
COC(=O)Cn1c(=O)nc2n1C(=O)N(c1ccc(Br)cc1)C2	18.41
CN(C)C(=O)[C@@H]1CC[C@@H]2[C@@H](CCN2Cc2nccs2)O1.O=C(O)C(F)(F)F	11.33
CC1CCN(C(=O)[C@@H]2C[C@@H]3CCN(Cc4nccs4)C[C@H]3O2)CC1.O=C(O)C(F)(F)F	11.99
COCCN1C[C@H]2CC[C@@H]1CN(Cc1nc3ccccc3n1C)C2	78.75
COCC1c2nnn(CC3CC3)c2CCN1C(=O)c1cc(C)[nH]c1C (stereo not drawn)	70.57
O=C(O)C(F)(F)F.O=S(=O)(c1cccs1)N1CCCC2(COCCN(c3cccnc3)C2)C1 (stereo not drawn)	1.74
CC(c1cccc(F)c1)N1CCN(Cc2nccn2C)CC1 (stereo not drawn)	-12.42
O=C(O)C(F)(F)F.c1ccc(CN2Cc3nccn3CC(Cn3cncn3)C2)nc1 (stereo not drawn)	-29.71
Cc1cnn(CC2CCCN2CC(=O)Nc2nncs2)c1 (stereo not drawn)	-6.011
c1ccc(Oc2ccc(OC34CCCN(CC3)C4)cc2)cc1 (stereo not drawn)	98.13
CN(C)C(=O)[C@@H]1C[C@@H]2CCN(Cc3nccs3)C[C@@H]2O1.O=C(O)C(F)(F)F	-1.901
CCCc1nc(N2CCCCCC2)c2c(n1)c(C)nn2CC	50.35
CCN(CCNS(=O)(=O)C1CCOCC1)C(=O)OC(C)(C)C	-7.011
Cc1cc(C(=O)Nc2cc(C3CC3)n[nH]2)c2c(C)nn(C)c2n1	28.31
CN(C)Cc1ccccc1NC(=O)c1ccc(C#N)cc1	-24.53
Cc1cnn(CC2CN(Cc3nc(-c4ccsc4)no3)CCO2)c1 (stereo not drawn)	77.9
CC(Cn1cccn1)NCc1csc(-c2ccc(F)cc2)n1 (stereo not drawn)	41.6
CCCN1CCC(c2nc3ccc(-c4ccccc4)cn3n2)CC1.O=C(O)C(F)(F)F	-8.011
CO[C@@H]1CCN(Cc2ccoc2)[C@H]1Cc1ccccc1.O=C(O)C(F)(F)F	14.91
Cc1oncc1C(=O)NCc1cc(=O)n2c(n1)CN(CC1CC1)CCC2.O=C(O)C(F)(F)F	-32.57
CCc1nc(CNC(C)Cn2cccn2)cs1 (stereo not drawn)	11.1
CN(C)c1ccc(CNCc2cnc(N3CCOCC3)nc2)cn1.Cl	-4.55
